# Screening data: PubChem BioAssay, Sanford-Burnham Center for Chemical Genomics
# Hits are enriched below; roughly 2.6% of the tested compounds scored in any of these assays.
# eIF4H inh: inhibitors of RNA binding by human eIF4H. eIF4H fluorescence polarization binding assay. inhibition, % at 35 µM. Q15056. 290,000 tested, 0.94% active;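 further: calls also rest on retests at 20 µM and on dose response follow-up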
# APOBEC3G inh: APOBEC3G (human) deaminase inhibition; recombinant A3G, ssDNA deamination FAM/TAMRA fluorescence; inhibition, % at 20 µM; 330,000 tested, 0.28% active;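 active means inhibition of at least 40% at 20 µM, with no more than 30% in the related APOBEC3A deaminase screen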;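 further: plate controls were DMSO wells with A3G for no effect and wells lacking A3G enzyme for full effect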
# Target sequence (Q9HC16 whole entry, looked up): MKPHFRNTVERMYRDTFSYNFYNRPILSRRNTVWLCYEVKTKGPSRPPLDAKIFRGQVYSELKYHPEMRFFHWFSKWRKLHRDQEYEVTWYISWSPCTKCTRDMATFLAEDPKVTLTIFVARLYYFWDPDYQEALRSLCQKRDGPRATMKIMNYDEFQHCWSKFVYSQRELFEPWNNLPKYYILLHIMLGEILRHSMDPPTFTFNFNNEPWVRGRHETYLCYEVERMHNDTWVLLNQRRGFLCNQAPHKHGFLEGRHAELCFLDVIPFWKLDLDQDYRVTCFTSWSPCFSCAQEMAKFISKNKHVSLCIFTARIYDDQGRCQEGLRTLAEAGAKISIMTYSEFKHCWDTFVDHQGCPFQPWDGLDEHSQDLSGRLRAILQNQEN
# PABP polyA inh: PABP-poly(A) binding inhibition. PABP-poly(A) RNA binding, fluorescence polarization. P11940. calls only at 35 µM. 290,000 tested, 1% active. AID 2014;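 further: calls also rest on retests at 20 µM and on dose response follow-up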
# PHOSPHO1 block: inhibitors of human PHOSPHO1 phosphatase. AID 1565. inhibition, % at 13.3 µM. recombinant PHOSPHO1, absorbance phosphatase assay. 290,000 tested, 1.1% active; in the data active means inhibition above about 60%
# A3A deaminase: blocks human APOBEC3A ssDNA deamination. P31941. recombinant A3A, FAM/TAMRA ssDNA deamination fluorescence. inhibition, % at 20 µM. 330,000 tested, 0.41% active;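 active means at least 40% inhibition at 20 µM here, with at most 30% in a related deaminase screen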;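 further: plate controls were A3A with DMSO for no effect and wells lacking A3A enzyme for full effect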
# MLLE-PAM2 inh: blocks PAM2 peptide binding to the PABP1 MLLE domain; inhibition, % at 20 µM; 360,000 tested, 0.36% active; AID 588489; GST-MLLE / FITC-PAM2 fluorescence polarization; in the data active means inhibition above about 35%, passing the limit was not always enough;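 further: plate controls were DMSO wells with GST-MLLE for no effect and wells lacking GST-MLLE protein for full effect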
# An asterisk follows results filed as active; i = inactive; u = inconclusive; x = no result given; + = active, no number. Unless noted, how the calls were made is not given here.
SMILES,eIF4H inh,APOBEC3G inh,PABP polyA inh,PHOSPHO1 block,A3A deaminase,MLLE-PAM2 inh
NS(=O)(=O)c1ccc(CCNC(=O)COC(=O)c2nc(Cl)ccc2Cl)cc1,x,-2,x,x,6,-1
C=CCN1CCN(C(=O)c2c(-c3ccccc3)noc2C)CC1,-1,-8,i,x,-5,-1
COc1ccc(NC(=S)NNC(=O)c2ccccc2OC(F)F)cc1,12,-4,i,73*,-1,15
COc1ccc(-c2nc(SCC(=O)NCc3ccco3)c(-c3ccccc3)[nH]2)cc1OC,-2,-3,i,63*,-2,28
COCCCn1c(-c2ccccc2Cl)n[nH]c1=S,44,23,i,5,-1,-6
COc1cc2nc(CN(C)Cc3ccc(C(C)(C)C)cc3)[nH]c(=O)c2cc1OC,0,-19,i,28,-2,-9
CCCCCCCNC(=O)c1ccc(N2CCC3(CC2)OCCO3)c([N+](=O)[O-])c1,-6,-7,i,0,0,19
CCn1nccc1C(=O)Nc1ccc(C)c(C)c1,0,-6,i,-26,-5,-2
CC(C)Cc1ccc(C(C)C(=O)Nc2nccs2)cc1 (stereo unspecified),80*,1,+,23,6,-4
Cc1ccccc1OCc1nnc(SCC(=O)NCc2ccco2)n1C,-12,-12,i,36,-5,-14
Cc1ccc(C)c(N(CC(=O)NC2CCCC2)C(=O)CCC(=O)Nc2cc(C)on2)c1,3,-4,i,19,-3,-5
O=C(NC1(C(F)(F)F)NC(=O)N(Cc2ccco2)C1=O)c1cccs1 (stereo unspecified),92*,-1,+,6,1,8
CCn1c(SCC(=O)c2ccccc2)nnc1-c1cnccn1,-4,-4,i,7,-3,5
O=C(/C=C/c1ccco1)OCn1nnc2ccccc2c1=O,68*,2,+,17,23,5
O=C(CSc1ncn[nH]1)N1N=C2/C(=C\c3ccco3)CCCC2C1c1ccco1 (stereo unspecified),x,x,x,x,x,-10
COc1ccc(NC(=O)CSc2ccc([N+](=O)[O-])cc2)cc1S(=O)(=O)N1CCOCC1,x,-5,x,x,-2,41*
O=C(/C=C\c1ccco1)c1ccc(NC(=O)c2ccco2)cc1,u,13,+,-11,22,-1
S=c1[nH]ncc2ccccc12,4,-1,i,67*,-2,5
CC(C)n1cc(CN2CCC(n3nccc3NC(=O)CCCc3ccccc3)CC2)cn1,0,-2,i,32,1,6
CCc1ccc(NC(=S)Nc2ccc3[nH]c(=O)[nH]c3c2)cc1,1.7*,-3,+,3,1,22
N#Cc1ccc2c(=O)n(-c3ccccc3)sc2c1,x,x,x,x,x,39*
CCN(CC(=O)Nc1c(F)cccc1F)C(=O)C1CC(=O)N(c2ccccc2OC)C1 (stereo unspecified),10,-6,+,37,-1,-3
Cc1c(-n2c(-c3ccccc3)nc3ccccc3c2=O)c(=O)n(-c2ccccc2)n1C,9,-8,i,60*,-8,6
Cc1ccc(-c2nn3c(C)nnc3s2)cc1NC(=O)c1ccc(-c2ccc(Cl)cc2Cl)o1,-8,-3,i,23,43*,-66
COc1ccc2c(c1[N+](=O)[O-])CCC/C2=N/OC(=O)c1cccc2ccccc12,-2,-5,i,78*,0,0
SMILES,eIF4H inh,APOBEC3G inh,PABP polyA inh,PHOSPHO1 block,A3A deaminase,MLLE-PAM2 inh
Cn1c(=O)oc2cc(S(=O)(=O)N3CCN(Cc4ccc5c(c4)OCO5)CC3)ccc21,-8,-4,i,72*,2,-4
O=C(NCc1ccccc1)c1cccnc1Sc1ccccc1,-1,-6,i,-2,0,-11
CCNC(=S)NS(=O)(=O)c1ccc(C)cc1,0,-7,i,3,-4,41*
Cc1ccc(C)c(NC2=C(Cl)C(=O)OC2OC(C)C)c1 (stereo unspecified),+,-16,+,8,-3,-7
O=C(NC1CCCC1)c1ccc2nc(-c3ccco3)c(-c3ccco3)nc2c1,102*,65,+,45,67,34
COc1ccc(-c2ccc(-c3noc(-c4ccccc4C)n3)c(OC)n2)cc1,44,-2,i,-42,-2,-22
Cc1cccc(OCC(=O)Nc2nnc(-c3ccco3)s2)c1,33,-3,i,8,-1,10
